# Sampled rows, rich in hits. Any-hit rate of the full collection: about 3.1%.
# BoNT-F LC inh: BoNT F light chain protease inhibition; Multiplex microsphere protease cleavage assay, flow cytometry; inhibition, % at 10 µM; 360,000 compounds, 0.22% hits; AID 588497; in the data active = inhibition above about 35%, passing the limit was not always enough; inconclusive = no clear call, values can overlap the other calls; also: plate controls were buffer without enzyme for full effect and enzyme alone for no effect
# Autofluor counter: counter-screen for toxin protease inhibitors: compound fluorescence; AID 624483; 360,000 compounds, 3.1% hits; fluorescence intensity (test concentration not listed); compound autofluorescence counterscreen, microsphere flow cytometry; stronger effect = higher value; in the data active = fluorescence intensity above about 16000; inconclusive = no clear call, values can overlap the other calls
# Anthrax LF inh2: anthrax lethal factor protease inhibition. P15917. multiplex microsphere protease cleavage assay, LF. inhibition, % at 10 µM. 360,000 compounds, 0.12% hits. AID 588501; also: plate controls were buffer without enzyme for full effect and enzyme alone for no effect
# Target sequence (P15917 whole entry, looked up): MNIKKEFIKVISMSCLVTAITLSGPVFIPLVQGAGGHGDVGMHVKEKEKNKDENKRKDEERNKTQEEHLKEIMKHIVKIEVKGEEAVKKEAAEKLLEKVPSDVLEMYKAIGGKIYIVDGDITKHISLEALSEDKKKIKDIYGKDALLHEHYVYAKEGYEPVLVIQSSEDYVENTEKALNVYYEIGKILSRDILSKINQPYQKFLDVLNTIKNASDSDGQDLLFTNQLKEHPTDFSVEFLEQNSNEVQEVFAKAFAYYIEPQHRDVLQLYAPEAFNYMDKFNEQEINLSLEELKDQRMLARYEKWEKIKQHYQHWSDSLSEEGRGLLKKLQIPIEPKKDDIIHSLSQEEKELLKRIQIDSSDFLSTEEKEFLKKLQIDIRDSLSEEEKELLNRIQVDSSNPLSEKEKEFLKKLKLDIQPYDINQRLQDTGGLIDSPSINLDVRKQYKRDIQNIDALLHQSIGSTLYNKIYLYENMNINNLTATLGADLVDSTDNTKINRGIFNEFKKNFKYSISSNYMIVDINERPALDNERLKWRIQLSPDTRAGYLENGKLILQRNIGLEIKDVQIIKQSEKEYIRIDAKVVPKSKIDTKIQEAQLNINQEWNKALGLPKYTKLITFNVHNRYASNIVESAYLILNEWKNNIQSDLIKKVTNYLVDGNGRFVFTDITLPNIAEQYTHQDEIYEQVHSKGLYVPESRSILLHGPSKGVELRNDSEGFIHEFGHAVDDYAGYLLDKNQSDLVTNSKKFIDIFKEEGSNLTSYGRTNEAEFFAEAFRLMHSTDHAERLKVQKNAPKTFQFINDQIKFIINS
# BoNT-A LC inh2: BoNT A light chain protease inhibition. multiplex microsphere protease substrate cleavage, flow cytometry. inhibition, % at 10 µM. 360,000 compounds, 0.17% hits. AID 588499; also: plate controls were buffer without enzyme for full effect and enzyme alone for no effect
# SSB-PriA inh: K. pneumoniae PriA-SSBct interaction inhibition | AlphaScreen SSBct-PriA binding, biotinylated peptide | inhibition, % at 33 µM | 430,000 compounds, 0.6% hits; in the data active = inhibition mostly above about 37%, no sharp cut-off; inactive = mostly below about 20%;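 also: plate controls were negative control peptide for no effect and reference peptide for full effect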
# Starred values were filed as active, the others as inactive; ? = inconclusive; nt = no result given. Rule as the data show it, unless noted: active = inhibition above about 30%; inconclusive = no clear call, values can overlap the other calls; inactive = below that.
SMILES,BoNT-F LC inh,Autofluor counter,Anthrax LF inh2,BoNT-A LC inh2,SSB-PriA inh
Cc1cc(C)n(-c2nnc(C)n2/N=C/c2ccccc2F)n1,2.2,22946*,-0.8,-0.4,nt
Cc1nc2scc(-c3ccccc3)c2c(=O)n1N,-4.6,3463,1.0,0.4,-5.8
CC(=NNC(=O)C(N)=O)c1cccc(C(F)(F)F)c1,nt,nt,nt,nt,-12.3
Oc1c(Cl)cc(Cl)cc1C=Nc1ncn[nH]1,nt,nt,nt,nt,-15.1
COc1ccccc1NC(=O)c1csc(-n2nc(C)cc2C(F)(F)F)n1,1.0,21807*,-1.8,?,-4.4
CCCCCc1cc(=O)oc2c(C(CCN3CCCCC3)c3ccc4c(c3)OCO4)c(OC)cc(OC)c12 (configuration not stated),-15.7,4354,-7.0,-0.9,41.5*
Cc1ccc(CSc2nnc(-c3cccs3)n2C)cc1,-9.7,13667,-0.8,-0.5,-8.4
O=C(NCCC1=CCCCC1)C(=O)Nc1ccc(F)cc1,nt,nt,nt,nt,-9.0
CCOc1ccccc1CNC(=O)c1ccc(Cn2c(=O)[nH]c3cc(OC)c(OC)cc3c2=O)cc1,nt,nt,nt,nt,-18.0
CCN(CC)C(=O)CSc1nnc(-c2cc3ccccc3cc2O)n1CC,-7.1,23212*,-3.5,-3.2,-17.9
O=C(NC1CCCCC1)C(c1ccc(O)cc1)N(CC1CCCO1)C(=O)C1COc2ccccc2O1 (configuration not stated),-0.5,20282*,-0.2,0.3,1.2
COc1ccc(Cc2c(O)nc(SCC(C)C)[nH]c2=O)cc1,29.5,4060,3.8,0.2,-13.8
CCCCOc1ccc(C(=O)Nn2cnnc2)cc1,0.1,23869*,-5.1,?,-4.2
CN(Cc1ccccc1)c1nc2c(c(=O)[nH]c(=O)n2C)n1Cc1ccccc1Cl,-0.7,22859*,-3.8,?,4.5
Cc1ccc(C(C(=O)NC2CCCCC2)N(C(=O)Cc2c[nH]c3ccccc23)c2ccccc2)o1 (configuration not stated),3.6,20827*,-1.8,?,-4.2
CCCCCCCCNC(=O)c1cnccn1,-4.8,10727,0.2,-1.0,-24.5
O=C(NCCSc1ncc(-c2ccccc2)[nH]1)C(=O)Nc1ccccc1[N+](=O)[O-],nt,nt,nt,nt,42.0*
c1ccc(-c2ccc(-c3nc4ccccc4s3)cc2)cc1,nt,nt,nt,nt,4.0
Fc1ccc(/C=N\n2cnnc2)cc1,nt,nt,nt,nt,4.0
Cc1nc(NCc2ccco2)c2c(C)c(C)sc2n1,-5.5,16784*,-9.0,-3.3,-0.6
O=C(Nc1cccc([N+](=O)[O-])c1)C(=O)NC(c1ccccc1)c1ccccc1,nt,nt,nt,nt,-4.0
CCOC(=O)Nc1ccc2c(c1)N(C(=O)CCN1CCOCC1)c1ccccc1[S@]2=O,nt,nt,nt,nt,-1.2
Cc1cc(NC(=O)C(=O)c2c[nH]c3ccccc23)n(-c2nc(-c3ccccc3)cs2)n1,nt,nt,nt,nt,4.0
Cn1c(-c2ccc(F)cc2)cnc1NCc1ccccc1,-5.9,17208*,-4.4,-3.4,-11.9
O=C(Nc1ccc(S(=O)(=O)N2CCCCCC2)cc1)c1ccc(Br)o1,-4.6,21567*,-1.2,-2.3,-3.9
SMILES,BoNT-F LC inh,Autofluor counter,Anthrax LF inh2,BoNT-A LC inh2,SSB-PriA inh
CCC(C)Sc1nnc(-c2cn(C)nc2OC)n1CCOC (configuration not stated),nt,nt,nt,nt,8.0
Nc1cc2cccnc2c2ncccc12,nt,nt,nt,nt,151.5*
COc1ccc(-c2csc(N(CCc3ccc(OC)c(OC)c3)C(=O)COc3ccccc3)n2)cc1,-1.6,19913*,-1.9,?,-11.6
Cc1cc(C(=O)Nc2sc3c(c2C#N)CCCC3)no1,-0.1,9715,-1.4,-0.4,-7.8
c1ccc2sc(NC3=NCN(C4CCCCCC4)CN3)nc2c1,-0.2,19894*,-1.1,0.0,-6.4
O=[N+]([O-])c1ccc(N2CCCCC2)c(Cl)c1N1CCCCC1,-1.2,19380*,1.7,1.0,31.8
Cc1[nH][nH]c(=O)c1N=Nc1ccc(S(=O)(=O)N2CCCCC2)cc1,nt,nt,nt,nt,-1.0
Cc1sc(NC(=O)c2ccc(Cl)s2)c(C(N)=O)c1C,-1.6,16138*,-9.9,-0.2,-10.8
COc1ccc(S(=O)(=O)NCCC(=O)NCc2ccc(F)cc2)cc1,11.8,19366*,0.5,10.3,5.7
COCCCNC(=S)NNC(=O)c1cccnc1,-1.8,20168*,-1.7,0.1,-3.3
COc1ccc(-c2nc(-c3ccc(Br)cc3)no2)c(OC)c1,-1.5,19523*,5.7,0.6,-25.6
CC(=O)N1N=C(c2ccc(Cl)cc2)CC1c1cn(-c2ccccc2)nc1-c1ccco1 (configuration not stated),nt,nt,nt,nt,-4.0
O=C1CCCN1Cc1cn(C2CN(C(=O)C3(c4ccc(Cl)cc4)CCCC3)C2)nn1,nt,nt,nt,nt,-9.0
Cc1ccc2ncc3c(-c4ccc(Br)cc4)nn(-c4ccccc4Cl)c3c2c1,nt,nt,nt,nt,-13.0
C=CCNc1cc(C(F)(F)F)nc(-c2ccccn2)n1,1.2,19805*,-1.0,1.4,0.6
O=C(NCCn1nc(C(F)(F)F)cc1C1CC1)c1cc(=O)c2ccccc2o1,nt,nt,nt,nt,3.0
Cc1ccccc1-c1noc(C23CC4CC(CC(C4)C2)C3)n1,-6.4,21714*,-5.7,-2.4,-55.9
CSc1nc2ccc(Cl)cc2[nH]1,8.8,20323*,-9.0,5.1,0.8
COc1cc(-c2noc(-c3cccs3)n2)cc(OC)c1OC,-0.6,20254*,0.2,?,-12.0
COc1ccc(CC(=O)NCC2CCN(Cc3cccs3)CC2)cc1,nt,nt,nt,nt,4.0
CC(=O)c1cccc(NC(=O)COc2cc(C)nc(N3CCC(C)CC3)n2)c1,nt,nt,nt,nt,-16.0
CCOC(=O)C1=CN(Cc2cccc(F)c2)S(=O)(=O)NC1c1ccc2ccccc2c1 (configuration not stated),-7.4,3606,-3.9,-0.2,5.4
O=C(Nc1cnn(Cc2ccc(F)cc2)c1)c1noc2c1CCCC2,nt,nt,nt,nt,-0.4
Cn1nc(C(F)(F)F)c(C=NOC(=O)c2ccccc2)c1SCc1ccc(Cl)cc1,nt,nt,nt,nt,-7.7
CC1CCN(CC(=O)N2CC(=O)Nc3ccccc32)CC1,-1.1,22135*,1.1,?,-15.9
SMILES,BoNT-F LC inh,Autofluor counter,Anthrax LF inh2,BoNT-A LC inh2,SSB-PriA inh
O=C(NCC[C@H](O)c1cc2ccccc2o1)c1ccc2nsnc2c1,nt,nt,nt,nt,0.0
O=C(NCCSc1c[nH]c2ccccc12)c1ccc(F)cc1,nt,nt,nt,nt,-5.0
Nc1nsnc1C(=O)NCCO,-4.6,17466*,-0.6,-3.0,-11.2
COC(=O)c1cc(Nc2ccc(OCc3ccccc3)cc2)c2cccc(C)c2n1,nt,nt,nt,nt,-18.0
Oc1ccc(Cc2ccc(O)c3ncccc23)c2cccnc12,nt,nt,nt,nt,72.4*
CCCC(=O)Nc1sc(C(=O)OCC)c(C)c1C#N,nt,nt,nt,nt,-4.0
CC(C)(C)C1CCc2onc(C(=O)Nc3cnn(Cc4ccc(F)cc4)c3)c2C1 (configuration not stated),0.2,18196*,-0.9,3.5,-15.5
Cc1cc2n(n1)C(c1cn(-c3ccccc3)nc1C)Nc1ccccc1-2 (configuration not stated),-1.3,22907*,-1.4,?,11.8
CCOC(=O)c1[nH]c(C)c(C(=O)N2CCN(c3ccc(OC)cc3)CC2)c1C,-1.2,2178,-1.8,0.5,8.1
Cc1cc(C)c(C)c(S(=O)(=O)N2CCC(C(=O)OCC(=O)N3c4ccccc4NC(=O)C3(C)C)CC2)c1C,-3.6,24651*,-2.4,-1.7,-9.3
O=C(CN1CC(=O)Oc2ccccc21)OCC(=O)c1ccc(Br)cc1,16.7,3738,4.8,1.4,85.5*
COc1ccc(Cl)cc1NC(=O)NC1CCCC(O)C1 (configuration not stated),nt,nt,nt,nt,-3.0

# Compound activity (PubChem BioAssay)
